Test results reported in PubChem BioAssay (NCATS).
A number with no mark means an inactive call. Records with an inconclusive call do not appear. Active and inactive are the calls of the source. Unless noted, calls come from the whole dose curve; as a rule, active = well fitted curve in the direction sought with a large enough effect; inconclusive = small, poorly fitted or top-dose-only effect, or another doubt; inactive = no such curve, though single readings can be large; an effect the other way counts as inactive or inconclusive.

test system: not listed separately; test: S16 Schwann cell PMP22 intronic element beta-lactamase assay (AID 624044; calls by dose curve; note: nearly all actives have a fitted effect of over 15% in size; note: potency is the fitted concentration of half-maximal effect;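 for ratio activity, negative = inhibition: 0% = DMSO and -100% = potassium clavulanate positive control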); conditions: S16 rat Schwann cells, PMP22 element beta-lactamase FRET, 24 h; series mostly up to 38.3 µM; ratio activity, negative = inhibition: at the top concentration
Summary of the method: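 Rat S16 Schwann cells with beta-Lac driven by a PMP22 intronic element, compound-treated 24 h at 37 °C. LiveBLAzer FRET B/G read: 460 nm normalized to potassium clavulanate vs DMSO; 535 nm FRET as viability; concentration-effect curves classified.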

Q: Which “ratio activity, negative = inhibition” value does the source give for `CCCCCN(C)CCC(O)(P(=O)(O)O)P(=O)(O)O` here?
A: 3.22%

Q: For `Clc1ccc(Cn2c(CN3CCCC3)nc3ccccc32)cc1`, which “ratio activity, negative = inhibition” value is on record?
A: -9.19% [at 17.1 µM]

Q: With `O=C(CCCCCCC(=O)Nc1ccccc1)NO` as the molecule, how does the Potency read?
A: 2.24 µM (active)

Q: For `COCCCCC(=NOCCN)c1ccc(C(F)(F)F)cc1`, which “ratio activity, negative = inhibition” value is on record?
A: -10.2%

Q: For `Clc1ccc(COC(Cn2ccnc2)c2ccc(Cl)cc2Cl)cc1` (centres undefined), which “ratio activity, negative = inhibition” value is on record?
A: -13.2%

Q: Which “ratio activity, negative = inhibition” value does the source give for `COc1cc2ncnc(Nc3ccc(F)c(Cl)c3)c2cc1OCCCN1CCOCC1` here?
A: -20.5%

Q: For `O=C(O)c1c(Cl)c(Cl)c(Cl)c(Cl)c1-c1c2cc(I)c(=O)c(I)c-2oc2c(I)c(O)c(I)cc12`, which “ratio activity, negative = inhibition” value is on record?
A: 5.78%

Q: For `O=C1Nc2ccc(Cl)cc2C(C#CC2CC2)(C(F)(F)F)O1` (centres undefined), which “ratio activity, negative = inhibition” value is on record?
A: -12.4%

molecular target: Glutaminase kidney isoform, mitochondrial (Homo sapiens) (UniProt O94925); test: qHTS for Inhibitors of Glutaminase (GLS): LOPAC Validation (AID 624146); conditions: glutaminase enzyme activity inhibition; series mostly up to 46.1 µM; activity change, negative = inhibition: at the top concentration;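 note: glutamate product detected by oxidase and peroxidase coupled Amplex red fluorescence gain; % is set by controls: 0 for no effect and ±100 for the full control effect; nearly all actives have a fitted effect of over 60% in size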
Summary of the method: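 Read-out is an Amplex red fluorescence increase coupled through glutamate oxidase and HRP, measured before and after 30 min room-temperature incubation. hKGA is in 45 mM KH2PO4 (pH 8.2) with 0.02% Tween-20; glutamine added as 1mM solution.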

Chain of Glutaminase kidney isoform, mitochondrial (Homo sapiens) (O94925 whole entry, looked up, canonical isoform): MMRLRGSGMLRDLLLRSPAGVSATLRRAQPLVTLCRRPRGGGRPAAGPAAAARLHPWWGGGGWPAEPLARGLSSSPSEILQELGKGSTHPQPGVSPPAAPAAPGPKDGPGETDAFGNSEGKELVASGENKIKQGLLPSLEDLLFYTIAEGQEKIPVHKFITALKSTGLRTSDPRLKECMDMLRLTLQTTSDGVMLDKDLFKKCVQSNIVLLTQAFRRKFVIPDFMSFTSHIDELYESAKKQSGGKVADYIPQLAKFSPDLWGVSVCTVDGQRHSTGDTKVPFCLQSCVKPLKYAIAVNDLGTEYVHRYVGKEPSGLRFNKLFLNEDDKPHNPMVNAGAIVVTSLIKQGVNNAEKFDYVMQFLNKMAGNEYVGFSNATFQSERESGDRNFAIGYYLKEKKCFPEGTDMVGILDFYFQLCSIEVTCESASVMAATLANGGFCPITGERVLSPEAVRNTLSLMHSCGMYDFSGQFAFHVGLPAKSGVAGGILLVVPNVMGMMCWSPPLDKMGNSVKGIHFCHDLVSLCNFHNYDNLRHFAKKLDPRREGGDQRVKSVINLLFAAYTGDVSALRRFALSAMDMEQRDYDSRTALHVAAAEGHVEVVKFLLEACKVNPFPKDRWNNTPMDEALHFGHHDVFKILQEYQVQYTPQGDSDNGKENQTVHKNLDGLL

Q: For `C[N+](C)(C)CC(=O)O`, which “activity change, negative = inhibition” value is on record?
A: -15.9%

Q: For `CCCCCN(C)CCC(O)(P(=O)(O)O)P(=O)(O)O`, which “activity change, negative = inhibition” value is on record?
A: 145%

Q: Which “activity change, negative = inhibition” value does the source give for `Clc1ccc(Cn2c(CN3CCCC3)nc3ccccc32)cc1` here?
A: -16%

Q: For `CCN(CC)CCNC(=O)c1ccc(N)cc1`, which “activity change, negative = inhibition” value is on record?
A: -5.92%

Q: Which “activity change, negative = inhibition” value does the source give for `O=C(O)CCc1nc(-c2ccccc2)c(-c2ccccc2)o1` here?
A: -18.6%

Q: Which “activity change, negative = inhibition” value does the source give for `CC/C(=C(\c1ccccc1)c1ccc(OCCN(C)C)cc1)c1ccccc1` here?
A: -11.8%

Q: With `O=C(NCCN1CCOCC1)c1ccc(Cl)cc1` as the molecule, how does the “activity change, negative = inhibition” value read?
A: -7.8%

Q: With `COc1cccc(-c2cc(=O)c3ccccc3o2)c1N` as the molecule, how does the “activity change, negative = inhibition” value read?
A: 0.173%

Q: For `CC(C)(C)c1ccc(C(O)CCCN2CCC(C(O)(c3ccccc3)c3ccccc3)CC2)cc1` (centres undefined), which “activity change, negative = inhibition” value is on record?
A: -7.16%

Q: Which “activity change, negative = inhibition” value does the source give for `CC(C)NCC(O)COc1cccc2[nH]ccc12` (centres undefined) here?
A: -8.44%

Q: With `COC(=O)[C@@H]1[C@H]2C[C@H]3c4[nH]c5ccccc5c4CCN3C[C@@H]2CC[C@@H]1O` as the molecule, how does the “activity change, negative = inhibition” value read?
A: -6.15%

Q: Which “activity change, negative = inhibition” value does the source give for `Clc1ccc(C(c2ccc(Cl)cc2)n2cc[n+](CC(OCc3ccc(Cl)cc3Cl)c3ccc(Cl)cc3Cl)c2)cc1` (centres undefined) here?
A: 18.2%

Q: For `COc1ccc(Cc2nccc3cc(OC)c(OC)cc23)cc1OC`, which “activity change, negative = inhibition” value is on record?
A: 9.35%

molecular target: Glucagon-like peptide 1 receptor (Homo sapiens) (UniProt P43220); test: qHTS of GLP-1 Receptor Agonists: LOPAC Validation (AID 624148); conditions: GLP-1R agonist cell assay; series mostly up to 46.1 µM; activation: at the top concentration;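 note: 0% is about no effect; higher luminescence signal means agonism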
Summary of the method: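 HEK293 cells stably co-expressing a cAMP-responsive luciferase reporter and a hypersensitive GLP-1R were plated 12 h at 37 °C and exposed to compounds for 4-6 hr at 37 °C, 5% CO2. Luminescence was read 12 min after adding detection reagent.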

Chain of Glucagon-like peptide 1 receptor (Homo sapiens) (P43220 whole entry, looked up): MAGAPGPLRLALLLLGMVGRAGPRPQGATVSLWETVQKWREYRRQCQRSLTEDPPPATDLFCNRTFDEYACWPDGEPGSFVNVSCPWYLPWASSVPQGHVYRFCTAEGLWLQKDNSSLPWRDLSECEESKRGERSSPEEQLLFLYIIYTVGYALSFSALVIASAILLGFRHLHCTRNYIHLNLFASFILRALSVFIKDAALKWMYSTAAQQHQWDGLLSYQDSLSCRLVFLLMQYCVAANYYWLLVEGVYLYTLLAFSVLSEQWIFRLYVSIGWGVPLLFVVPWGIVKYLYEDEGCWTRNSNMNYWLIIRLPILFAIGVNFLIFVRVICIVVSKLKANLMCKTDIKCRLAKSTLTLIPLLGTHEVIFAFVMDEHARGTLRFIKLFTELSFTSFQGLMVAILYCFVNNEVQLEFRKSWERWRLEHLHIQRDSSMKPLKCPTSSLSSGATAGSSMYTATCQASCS

Q: With `C[N+](C)(C)CC(=O)O` as the molecule, how does the “activation” value read?
A: -1.42%

Q: For `CCCCCN(C)CCC(O)(P(=O)(O)O)P(=O)(O)O`, which “activation” value is on record?
A: -1.77%

Q: Which “activation” value does the source give for `Clc1ccc(Cn2c(CN3CCCC3)nc3ccccc32)cc1` here?
A: -2.18%

Q: Which “activation” value does the source give for `O=C(O)CCc1nc(-c2ccccc2)c(-c2ccccc2)o1` here?
A: -1.13%

Q: With `CC/C(=C(\c1ccccc1)c1ccc(OCCN(C)C)cc1)c1ccccc1` as the molecule, how does the “activation” value read?
A: 5.66%

Q: Which “activation” value does the source give for `O=C(NCCN1CCOCC1)c1ccc(Cl)cc1` here?
A: -1.18%

Q: For `COc1cccc(-c2cc(=O)c3ccccc3o2)c1N`, which “activation” value is on record?
A: 0.865%

Q: With `CCN(CC)C(=O)c1ccc(O)c(OC)c1` as the molecule, how does the “activation” value read?
A: 1.3%

Q: With `CC1(C)CCC2=C(O1)c1ccccc1C(=O)C2=O` as the molecule, how does the “activation” value read?
A: -0.173%

Q: For `CC(C)(C)c1ccc(C(O)CCCN2CCC(C(O)(c3ccccc3)c3ccccc3)CC2)cc1` (centres undefined), which “activation” value is on record?
A: -1.22%

Q: Which “activation” value does the source give for `CC(C)NCC(O)COc1cccc2[nH]ccc12` (centres undefined) here?
A: 4.06%

Q: For `COC(=O)[C@@H]1[C@H]2C[C@H]3c4[nH]c5ccccc5c4CCN3C[C@@H]2CC[C@@H]1O`, which “activation” value is on record?
A: -1.03%

Q: With `Clc1ccc(C(c2ccc(Cl)cc2)n2cc[n+](CC(OCc3ccc(Cl)cc3Cl)c3ccc(Cl)cc3Cl)c2)cc1` (centres undefined) as the molecule, how does the “activation” value read?
A: 0.753%

Q: With `NC(N)=Nc1nc(CSCC/C(N)=N/S(N)(=O)=O)cs1` as the molecule, how does the “activation” value read?
A: 6.02%

test system: not listed separately; test: qHTS of Nrf2 Activators: LOPAC Validation (AID 624149); conditions: Nrf2/ARE reporter cell assay; series mostly up to 46.1 µM; activation: at the top concentration; note: 0% is about no effect
Summary of the method: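 ARE reporter activation measured in AREc32 firefly luciferase cells after 24 hr compound exposure; Steady-Glo luminescence.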

Q: With `C[N+](C)(C)CC(=O)O` as the molecule, how does the “activation” value read?
A: -0.606%

Q: For `CCCCCN(C)CCC(O)(P(=O)(O)O)P(=O)(O)O`, which “activation” value is on record?
A: -1.13%

Q: With `Clc1ccc(Cn2c(CN3CCCC3)nc3ccccc32)cc1` as the molecule, how does the “activation” value read?
A: -2.45%

Q: For `CCN(CC)CCNC(=O)c1ccc(N)cc1`, which “activation” value is on record?
A: 0.767%

Q: With `CC/C(=C(\c1ccccc1)c1ccc(OCCN(C)C)cc1)c1ccccc1` as the molecule, how does the “activation” value read?
A: 1.55%

Q: Which “activation” value does the source give for `O=C(NCCN1CCOCC1)c1ccc(Cl)cc1` here?
A: 0.866%

Q: For `COc1cccc(-c2cc(=O)c3ccccc3o2)c1N`, which “activation” value is on record?
A: 0.444%

Q: Which “activation” value does the source give for `CCN(CC)C(=O)c1ccc(O)c(OC)c1` here?
A: -2.05%

Q: With `CC1(C)CCC2=C(O1)c1ccccc1C(=O)C2=O` as the molecule, how does the “activation” value read?
A: -3.12%

Q: For `COC(=O)[C@@H]1[C@H]2C[C@H]3c4[nH]c5ccccc5c4CCN3C[C@@H]2CC[C@@H]1O`, which “activation” value is on record?
A: -1.18%

Q: Which “activation” value does the source give for `Clc1ccc(C(c2ccc(Cl)cc2)n2cc[n+](CC(OCc3ccc(Cl)cc3Cl)c3ccc(Cl)cc3Cl)c2)cc1` (centres undefined) here?
A: 0.284%

Q: Which “activation” value does the source give for `COc1ccc(Cc2nccc3cc(OC)c(OC)cc23)cc1OC` here?
A: 0.972%

Q: For `NC(N)=Nc1nc(CSCC/C(N)=N/S(N)(=O)=O)cs1`, which “activation” value is on record?
A: -1.7%

test system: not listed separately; test: HTS Assay for Allosteric Antagonists of the Human D2 Dopamine Receptor: Hit Validation in HTRF (AID 624455); conditions: Cells stably expressing D1 dopamine receptor, inhibition mode; series mostly up to 46.1 µM; activity, negative = inhibition: at the top concentration;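 note: stable D1 dopamine receptor cell line scored for blocking the D1 response; % is set by controls: 0 for no effect and ±100 for the full control effect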
Summary of the method: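 Signal from an HTRF read-out in D1-expressing stable cells gave hit activity as inhibition of the D1 response.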

Q: For `C[N+](C)(C)CC(=O)O`, which “activity, negative = inhibition” value is on record?
A: -3.09%

Q: Which “activity, negative = inhibition” value does the source give for `CCCCCN(C)CCC(O)(P(=O)(O)O)P(=O)(O)O` here?
A: 0.141%

Q: With `Clc1ccc(Cn2c(CN3CCCC3)nc3ccccc32)cc1` as the molecule, how does the “activity, negative = inhibition” value read?
A: -1.46%

Q: For `CCN(CC)CCNC(=O)c1ccc(N)cc1`, which “activity, negative = inhibition” value is on record?
A: 0.814%

Q: For `O=C(O)CCc1nc(-c2ccccc2)c(-c2ccccc2)o1`, which “activity, negative = inhibition” value is on record?
A: 6.69%

Q: Which “activity, negative = inhibition” value does the source give for `CC/C(=C(\c1ccccc1)c1ccc(OCCN(C)C)cc1)c1ccccc1` here?
A: -5.77%

Q: With `O=C(NCCN1CCOCC1)c1ccc(Cl)cc1` as the molecule, how does the “activity, negative = inhibition” value read?
A: -2.78%

Q: For `COc1cccc(-c2cc(=O)c3ccccc3o2)c1N`, which “activity, negative = inhibition” value is on record?
A: 6.73%

Q: Which “activity, negative = inhibition” value does the source give for `CCN(CC)C(=O)c1ccc(O)c(OC)c1` here?
A: -2.32%

Q: Which “activity, negative = inhibition” value does the source give for `CC1(C)CCC2=C(O1)c1ccccc1C(=O)C2=O` here?
A: -0.507%

Q: For `CC(C)(C)c1ccc(C(O)CCCN2CCC(C(O)(c3ccccc3)c3ccccc3)CC2)cc1` (centres undefined), which “activity, negative = inhibition” value is on record?
A: -1.44%

Q: Which “activity, negative = inhibition” value does the source give for `CC(C)NCC(O)COc1cccc2[nH]ccc12` (centres undefined) here?
A: 6.58%

Q: Which “activity, negative = inhibition” value does the source give for `COC(=O)[C@@H]1[C@H]2C[C@H]3c4[nH]c5ccccc5c4CCN3C[C@@H]2CC[C@@H]1O` here?
A: -3.95%

Q: For `Clc1ccc(C(c2ccc(Cl)cc2)n2cc[n+](CC(OCc3ccc(Cl)cc3Cl)c3ccc(Cl)cc3Cl)c2)cc1` (centres undefined), which “activity, negative = inhibition” value is on record?
A: -7.68%

Q: Which “activity, negative = inhibition” value does the source give for `COc1ccc(Cc2nccc3cc(OC)c(OC)cc23)cc1OC` here?
A: 9.02%

Q: Which “activity, negative = inhibition” value does the source give for `NC(N)=Nc1nc(CSCC/C(N)=N/S(N)(=O)=O)cs1` here?
A: 0.141%
